Compounds without any hit were thinned out: in the full panel of roughly 83,000, 20% have a hit.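 How to read the values: 0–100, growth inhibition (40 = 60% inhibited); 0, no net growth; -100 to 0, cell death (-40 = 40% of starting cells died; -100 = all dead).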 A number with no mark means an inactive call. Calls of active or inactive are those of the source. Rule for the calls: active = growth percent below 10; inactive = the rest.
Legend:
Assay in all cases: NCI-60 one-dose screen, 48 h (100 = growth as untreated, 0 = no growth, -100 = all killed)
Details in all cases: 10 µM unless noted
SR leukemia = tested on: SR leukemia
RPMI-8226 leukemia = tested on: RPMI-8226 leukemia
OVCAR-8 ovarian = tested on: OVCAR-8 ovarian
OVCAR-5 ovarian = tested on: OVCAR-5 ovarian
OVCAR-4 ovarian = tested on: OVCAR-4 ovarian
SK-OV-3 ovarian = tested on: SK-OV-3 ovarian
IGROV1 ovarian = tested on: IGROV1 ovarian
OVCAR-3 ovarian = tested on: OVCAR-3 ovarian
HS 578T breast = tested on: HS 578T breast
NCI/ADR-RES ovarian = tested on: NCI/ADR-RES ovarian

Structure (SMILES) | growth (SR leukemia) | growth (RPMI-8226 leukemia) | growth (OVCAR-8 ovarian) | growth (OVCAR-5 ovarian) | growth (OVCAR-4 ovarian) | growth (SK-OV-3 ovarian) | growth (IGROV1 ovarian) | growth (OVCAR-3 ovarian) | growth (HS 578T breast) | growth (NCI/ADR-RES ovarian)
Nc1c(C(=O)Nc2c(Cl)cccc2Cl)sc2nc3c(cc12)CCCC3 | 12% | 93.4% | 84.9% | 105% | 89.9% | 83.3% | 79.5% | 64% | 82.3% | 60.8%
COc1cc2c(cc1-c1c(C)noc1C)ncc1nc(C3CCCCC3)n([C@@H](C)COC(F)F)c12 | 14.5% | 13.3% | 39.1% | 76.6% | 41.8% | 4.85% (active) | 43.8% | 35.6% | 14.3% | 37%
N#CCCCCCn1c2ccccc2c2c3c(c4c5ccccc5n(CCCCCC#N)c4c21)C(=O)N(O)C3=O | 42.9% | 37.7% | 69.4% | 109% | 93.4% | 71.2% | 75.2% | 96.1% | 92.7% | 85.9%
c1cnc2[nH]cc(-c3csc(-c4cn(CCCN5CCCCC5)c5ccccc45)n3)c2c1 | -31.4% (active) | -26.8% (active) | 69.7% | 92.5% | 75.7% | 94.2% | 34.6% | 60.4% | 73.3% | 68.1%
Cc1nn(-c2ccc(Cl)cc2)c(=O)n1CCn1cnc2ccccc21 | 104% | 104% | 112% | 99.9% | 118% | 113% | 102% | 111% | 100% | 103%
CCN1CCN(C(=O)[C@@]2(C)CC[C@]3(C)CC[C@]4(C)C(=CC(=O)[C@@H]5[C@@]6(C)CC[C@H](OC7C[C@@H](O)[C@@H](O)C(C)O7)C(C)(C)[C@@H]6CC[C@]54C)[C@@H]3C2)CC1 (stereo not given in full) | -4.66% (active) | -25.7% (active) | 12.3% | 9.86% (active) | 0.113% (active) | 113% | 26.5% | 105% | 87.5% | 47%
Cn1cc(-c2csc(-c3cn(CCN)c4ccc(F)cc34)n2)c2cccnc21 | 2.79% (active) | 67.9% | 72.1% | 80.2% | 54.6% | 78% | 39.6% | 84.1% | 77.9% | 78.3%
O=C1CCCC=CC[C@H]2C=C(Cl)C(=O)C2=CC[C@H](CCCCC(F)(F)F)OC(=O)CCCC=CC[C@H]2C=C(Cl)C(=O)C2=CC[C@H](CCCCC(F)(F)F)OC(=O)CCCC=CC[C@H]2C=C(Cl)C(=O)C2=CC[C@H](CCCCC(F)(F)F)O1 | 11.6% [6.25 µM] | 4.9% [6.25 µM] (active) | 8.78% [6.25 µM] (active) | 140% [6.25 µM] | 68.7% [6.25 µM] | 119% [6.25 µM] | 43.7% [6.25 µM] | 14.3% [6.25 µM] | 81.9% [6.25 µM] | 97.6% [6.25 µM]
COc1ccc2c(c1)c(-c1nc(-c3cn(C)c4ncccc34)cs1)cn2CCN | 27.4% | 75.8% | 71.1% | 78.1% | 41.1% | 94.9% | 41.8% | 88.8% | 85.6% | 88.1%
Cc1cc(N2CCCC2)nc(N(CCNc2ccnc3cc(Cl)ccc23)Cc2ccco2)n1 | -14.9% (active) | -42.3% (active) | 57% | 25.3% | 38.6% | 65.5% | 4.93% (active) | 13.8% | 62.1% | 18.4%
c1csc(-c2nc(-c3cc4ccccc4c(N4CCOCC4)n3)cs2)c1 | 97.7% | 106% | 102% | 124% | 110% | 99.5% | 86.3% | 111% | 99.9% | 94.2%
COc1ccc(OC)c(-c2c(C#N)c(-c3ccco3)nc3c2c(-c2ccccc2)nn3-c2ccccc2)c1 | 101% | 96.7% | 96.2% | 95.5% | 103% | 95.8% | 88.9% | 112% | 86.2% | 93.8%
COC(=O)[C@]12CC[C@@H](C(/C=C/c3cccnc3)=N/O)[C@@H]1[C@H]1CC[C@@H]3[C@@]4(C)CC(=C/c5cccnc5)/C(=N/O)C(C)(C)[C@@H]4CC[C@@]3(C)[C@]1(C)CC2 | 11.4% | 1.81% (active) | 39% | 60.6% | 40.8% | 64.7% | 16.9% | 37.4% | 78.6% | 33.6%
CC(=O)c1c(C)[nH]c(-c2nc3ccc(N4CCN(C)CC4)cc3[nH]2)c1-c1ccc2c(c1)OCCO2 | 46.2% | 7.78% (active) | 48.2% | 46.4% | 43% | 28.7% | 23% | 46% | 30.1% | 53%
O=S(=O)(NCCNc1cc(-c2cn(-c3ccccc3)nc2-c2cccc(O)c2)ccn1)c1ccc(C(F)(F)F)cc1 | -23.1% (active) | 18.5% | 48.3% | 62.7% | 39% | 54% | 43.3% | 49.2% | 48.6% | 43.4%
CC(=O)c1c(C)[nH]c(-c2nc3ccc(N4CCN(C)CC4)cc3[nH]2)c1-c1ccc(N(C)C)cc1 | 33% | 0.258% (active) | 43.7% | 41.6% | 37.2% | 12.6% | 15.6% | 34.6% | 21.1% | 34.2%
C[C@H]1[C@H]2C3=CC[C@@H]4[C@@]5(C)C/C(=C/c6ccco6)C(=O)C(C)(C)[C@@H]5CC[C@@]4(C)[C@]3(C)CC[C@@]2(C(=O)N2CCOCC2)CC[C@@H]1C | 29.4% | 40.4% | 54.7% | 96.6% | 50.1% | 107% | 56.5% | 55.6% | 77.9% | 83.1%
COc1cccc(-c2nn(-c3ccccc3)cc2-c2ccnc(NCCCNS(=O)(=O)c3ccccc3)c2)c1 | 2.99% (active) | 18.4% | 16% | 67.2% | 39.6% | 43% | 31.3% | 41.3% | 37.5% | 21.1%
Cc1ccc(Sc2sc(-c3ccccc3)nc2[P+](c2ccccc2)(c2ccccc2)c2ccccc2)cc1 | -10.1% (active) | -39.2% (active) | 7.53% (active) | 25.4% | 2.09% (active) | -22.5% (active) | -0.559% (active) | -9.1% (active) | -1.87% (active) | -7.72% (active)
COc1cccc(-c2nn(-c3ccccc3)cc2-c2ccnc(NCCCN)c2)c1 | -10.5% (active) | 44% | 62% | 95.8% | 63.8% | 70.9% | 54.4% | 29.2% | 43.6% | 25%
N#Cc1cnc2cc(OC[C@@H](O)CO)c(NC(=O)C3CCCC3)cc2c1Nc1ccc(OCc2cccc(F)c2)c(Cl)c1 | 13.4% | -13.5% (active) | -13.6% (active) | 86.1% | -74.8% (active) | 27% | 4.22% (active) | -82% (active) | -32.2% (active) | 63.3%
COc1ccc(NC(=O)c2ccc3c(c2)nc(-c2cc4ccccc4[nH]c2=O)n3-c2cc(C(C)(C)C)[nH]n2)cc1 | 84.8% | 83.9% | 97.6% | 95.9% | 86.5% | 111% | 80.7% | 100% | 80.9% | 103%
COc1ccc2c(c1)c1nc3cc(C)c(C)cc3nc1n2CCN(C)C | -8.86% (active) | -16.3% (active) | 6.83% (active) | -2.58% (active) | 19.8% | 27.5% | -7.58% (active) | 27.1% | 44.6% | -70.3% (active)
COc1ccc(/C=C2\N=C(c3ccccc3)N(c3cc(OC)c(OC)cc3C(=O)N3N=C(C)CC3=O)C2=O)cc1 | 92.1% | 47.7% | 89.4% | 103% | 101% | 99.3% | 99.8% | 105% | 91.7% | 78.6%
COc1ccccc1CNc1nc(N)nc2[nH]c3ccc(O)cc3c12 | 4.16% (active) | 48.8% | 53.7% | 76.4% | 80.2% | 73.4% | 50.9% | 44.6% | 59.2% | 82.6%

From PubChem BioAssay (NCI)
